The values that follow come from PubChem BioAssay (EPA / NIEHS).

What is called AC50 is the concentration at which the activity in the assay is half-maximal.

Inconclusive results are not listed. The source made the active and inactive calls. The calls were made as follows, unless noted: active = hit-call score of the fitted dose curve at least 0.9, where 1 is the maximum; inactive = score below 0.9.

Assay [1] in a line: ATG_TAL_CIS: Attagene CIS-FACTORIAL HepG2 Assay for human TAL Basal Promoter (AID 2282966).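 Also: background control endpoint measuring basal TAL promoter reporter mRNA not a specific factor.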 Conditions: HepG2 Attagene cis-factorial TAL promoter reporter; actives raise or lower the signal. Summed up:
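HepG2 cells were transiently transfected with promoter-driven multiplexed reporter units and dosed for 24 h. Reporter mRNA was measured by RT-PCR with capillary electrophoresis fluorescence; bidirectional fits used DMSO as baseline, serving as a background control.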

Assay [2] can be described thus: ATG_TGFb_CIS: Attagene CIS-FACTORIAL HepG2 Assay for human Transforming Growth Factor (TGF) (AID 2282967). To be noted: HepG2 Attagene CIS TGFb reporter, mRNA transcription; actives raise or lower the signal. Summed up:
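Transcript-level reporter readout: HepG2 transfectants, 24 h exposure, RNA to cDNA, reporter-specific PCR, fluorescent primer extension, capillary sizing against ROX standards. Gain- or loss-of-signal relative to DMSO.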

Assay [3] in a line: ATG_VDRE_CIS: Attagene CIS-FACTORIAL HepG2 Assay for human Vitamin D Receptor Element (VDRE) (AID 2282968). Conditions: HepG2 VDRE cis-reporter transcription, actives raise or lower the signal. The method in brief: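 Cell-based multiplexed reporter format in human liver HepG2 cells, 24 h post-dose. Fluorescence from capillary electrophoresis of reporter cDNA gives the signal, with DMSO as negative control and baseline.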

For assay [4], the target named is Steroid hormone receptor ERR1 (Homo sapiens) (UniProt P11474). Nature of the assay: ATG_ERRa_TRANS: Attagene TRANS-FACTORIAL HepG2 Assay for human Estrogen-Related Receptor alpha (ERRa) (AID 2282971; active = hit-call score of the fitted dose curve at least 0.9, where 1 is the maximum). To be noted: HepG2 Attagene TRANS reporter, ERRa transactivation. Summed up: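 HepG2 cells transiently transfected with multiplexed GAL4-UAS reporter units reading chimeric ERRa-Gal4 activity; 24 h compound exposure. Reporter mRNA measured by RT-PCR, 6-FAM labelling, HpaI digest and capillary electrophoresis; gain of signal fitted versus DMSO baseline.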
Sequence of Steroid hormone receptor ERR1 (Homo sapiens) (P11474 whole entry, looked up, the tested form may be a part): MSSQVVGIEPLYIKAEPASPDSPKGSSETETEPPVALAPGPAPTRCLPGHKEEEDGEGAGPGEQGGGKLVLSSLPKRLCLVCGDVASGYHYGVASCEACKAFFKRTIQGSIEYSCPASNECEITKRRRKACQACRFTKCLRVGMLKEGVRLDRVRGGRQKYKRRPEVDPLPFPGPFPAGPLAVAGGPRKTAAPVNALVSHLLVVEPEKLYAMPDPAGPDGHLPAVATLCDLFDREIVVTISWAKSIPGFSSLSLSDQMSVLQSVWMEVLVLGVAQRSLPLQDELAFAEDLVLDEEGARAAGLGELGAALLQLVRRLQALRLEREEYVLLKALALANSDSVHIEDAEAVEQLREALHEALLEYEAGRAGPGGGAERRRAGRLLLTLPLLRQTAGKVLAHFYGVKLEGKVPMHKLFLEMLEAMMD

Assay [5] deals with X-box-binding protein 1 (Homo sapiens) (UniProt P17861). Nature of the assay: ATG_Xbp1_CIS: Attagene CIS-FACTORIAL HepG2 Assay for human X-box Binding Protein 1 (XBP1) (AID 2282972). To be noted: HepG2 XBP1 cis-element reporter, Attagene multiplex; actives raise or lower the signal. The method in brief: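 Fluorescence-labelled cDNA fragments from reporter transcripts, separated by capillary electrophoresis, give the signal. Source: HepG2 cells transfected with promoter-driven reporter units, harvested 24 h post-dose. DMSO served as reference for bidirectional curve fitting.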
Sequence of X-box-binding protein 1 (Homo sapiens) (P17861 whole entry, looked up, the tested form may be a part): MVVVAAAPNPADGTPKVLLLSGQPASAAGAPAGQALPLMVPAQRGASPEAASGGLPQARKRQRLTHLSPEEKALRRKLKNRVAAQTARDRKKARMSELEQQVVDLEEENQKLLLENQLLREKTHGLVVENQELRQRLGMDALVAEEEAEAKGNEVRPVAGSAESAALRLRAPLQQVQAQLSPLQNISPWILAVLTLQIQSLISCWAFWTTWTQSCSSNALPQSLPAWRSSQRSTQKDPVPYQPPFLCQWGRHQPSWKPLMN

The target in assay [6] is Estrogen-related receptor gamma (Homo sapiens) (UniProt P62508). Description: ATG_ERRg_TRANS: Attagene TRANS-FACTORIAL HepG2 Assay for human Estrogen-Related Receptor gamma (ERRg) (AID 2282977; active = hit-call score of the fitted dose curve at least 0.9, where 1 is the maximum;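 also: hits increase reporter signal over DMSO so potencies reflect activators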). To be noted: HepG2 Attagene TRANS reporter, ERRg transactivation. Summed up:
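Transient HepG2 transfectants, 24 h compound exposure, GAL4-UAS reporter mRNA by RT-PCR/6-FAM labelling/capillary electrophoresis; positive direction vs DMSO.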

The target of assay [7] is Bile acid receptor (Homo sapiens) (UniProt Q96RI1). Description: ATG_FXR_TRANS: Attagene TRANS-FACTORIAL HepG2 Assay for Farnesoid X Receptor (FXR) (AID 2282979; active = hit-call score of the fitted dose curve at least 0.9, where 1 is the maximum;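 also: hits raise reporter mRNA above DMSO so AC50 marks FXR activation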). To be noted: HepG2 Attagene TRANS FXR-GAL4 reporter transcription. The method in brief: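 HepG2 cells transiently transfected with reporter constructs in which a chimeric FXR-GAL4 protein drives a GAL4-UAS reporter; 24 h compound exposure. Reporter mRNA measured by RT-PCR, FAM labelling, HpaI digestion and capillary electrophoresis; gain-of-signal versus DMSO.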
Sequence of Bile acid receptor (Homo sapiens) (Q96RI1 whole entry, looked up, the tested form may be a part): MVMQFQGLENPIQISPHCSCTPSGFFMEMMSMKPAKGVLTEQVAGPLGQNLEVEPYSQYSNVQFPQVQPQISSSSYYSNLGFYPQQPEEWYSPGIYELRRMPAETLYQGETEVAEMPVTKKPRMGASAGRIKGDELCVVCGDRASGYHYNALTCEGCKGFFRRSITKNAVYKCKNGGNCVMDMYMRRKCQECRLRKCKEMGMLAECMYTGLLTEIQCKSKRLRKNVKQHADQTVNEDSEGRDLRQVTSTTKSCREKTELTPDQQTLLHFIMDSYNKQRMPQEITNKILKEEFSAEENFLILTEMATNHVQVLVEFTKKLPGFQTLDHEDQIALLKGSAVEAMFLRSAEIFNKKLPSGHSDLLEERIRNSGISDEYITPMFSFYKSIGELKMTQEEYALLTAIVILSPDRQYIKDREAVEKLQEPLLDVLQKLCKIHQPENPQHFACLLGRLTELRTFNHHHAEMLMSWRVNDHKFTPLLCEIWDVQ

For assay [8], the target named is Oxysterols receptor LXR-beta (Homo sapiens) (UniProt P55055). Description: ATG_LXRb_TRANS: Attagene TRANS-FACTORIAL HepG2 Assay for human Liver X Receptor beta (LXRb) (AID 2282981; active = hit-call score of the fitted dose curve at least 0.9, where 1 is the maximum). Conditions: HepG2 Attagene TRANS GAL4-LXRb reporter, mRNA. The method in brief:
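Gain-of-signal mRNA reporter endpoint, DMSO as negative control. Transiently transfected HepG2 cells carrying the NR-Gal4 chimera and GAL4-UAS reporter units were treated 24 h; transcripts quantified by RT-PCR and capillary electrophoresis fluorescence.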

A short description of assay [9]: ATG_M_06_TRANS: Attagene TRANS-FACTORIAL HepG2 Assay for M06 Transcription Factor (Internal Marker) (AID 2282983; active = hit-call score of the fitted dose curve at least 0.9, where 1 is the maximum). To be noted: HepG2 Attagene TRANS M06 internal marker reporter. The method in brief: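 HepG2 cells transiently transfected with multiplexed GAL4-UAS reporter transcription units; after 24 h compound exposure, reporter mRNA measured by RT-PCR, FAM-labelled primer extension, HpaI digestion and capillary electrophoresis. Gain-of-signal fitted versus DMSO baseline; background control readout.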

Assay [10] concerns the target Nuclear respiratory factor 1 (Homo sapiens) (UniProt Q16656). Description: ATG_NRF1_CIS: Attagene CIS-FACTORIAL HepG2 Assay for human Nuclear Respiratory Factor 1 (NRF1) Orphan Gene (AID 2282987). To be noted: HepG2 NRF1 cis-element reporter, Attagene multiplex; actives raise or lower the signal. The method in brief:
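Endogenous NRF1-driven reporter transcription measured in transiently transfected human HepG2 liver cells. Readout: reporter mRNA by RT-PCR and capillary electrophoresis with fluorescence detection, 24 h post-dosing. Gain or loss of signal fitted relative to DMSO baseline.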

Assay [11] can be described thus: ATG_NFI_CIS: Attagene CIS-FACTORIAL HepG2 Assay for human Nuclear Factor I (NFI) (AID 2282989). Conditions: HepG2 cis-regulatory reporter, NFI response element transcription; actives raise or lower the signal. Summed up:
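After transient transfection of HepG2 with cis-promoter reporter constructs and 24 h dosing, RNA is reverse-transcribed, amplified, 6-FAM end-labelled and HpaI-digested before capillary analysis. Bidirectional curve fitting against DMSO.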

Assay [12] has as its target Glucocorticoid receptor (Homo sapiens) (UniProt P04150). Nature of the assay: ATG_GR_TRANS: Attagene TRANS-FACTORIAL HepG2 Assay for human Glucocorticoid Receptor (GR) (AID 2282978; active = hit-call score of the fitted dose curve at least 0.9, where 1 is the maximum;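 also: activators score as hits since higher reporter transcript over DMSO is fitted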). To be noted: HepG2 Attagene TRANS GR reporter, mRNA transcription. Summed up:
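Transient MRTU transfection of HepG2 (GAL4-UAS reporters, exogenous NR-GAL4 chimeras), 24 h dosing. Readout: reporter transcript via RT-PCR + capillary electrophoresis fluorescence. Positive direction vs DMSO baseline.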

Assay [13] deals with Transcriptional activator Myb (Homo sapiens) (UniProt P10242). Nature of the assay: ATG_Myb_CIS: Attagene CIS-FACTORIAL HepG2 Assay for human Myeloblastosis (Myb) Proto-Oncogene Transcription Factor (AID 2282986). Conditions: HepG2 Attagene CIS-FACTORIAL Myb reporter transcription; actives raise or lower the signal. The method in brief:
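HepG2, transient MRTU transfection (cis-element promoters, endogenous TF activity), 24 h compound exposure. Readout: reporter mRNA via RT-PCR, 6-FAM labeling, HpaI digest, capillary electrophoresis. Gain/loss fit vs DMSO.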

The target in assay [14] is Myc proto-oncogene protein (Homo sapiens) (UniProt P01106). Nature of the assay: ATG_Myc_CIS: Attagene CIS-FACTORIAL HepG2 Assay for human Myelocytomatosis (Myc) Proto-Oncogene Transcription Factor (AID 2282990). Conditions: HepG2, Attagene cis-reporter transcription factor activity; actives raise or lower the signal. The method in brief: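 Fluorescence intensity of reporter-specific cDNA fragments, separated by capillary electrophoresis, gives the signal. Transfected HepG2 cells carrying cis-promoter reporter constructs are incubated with compound for 24 h; DMSO serves as baseline.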
Sequence of Myc proto-oncogene protein (Homo sapiens) (P01106 whole entry, looked up, the tested form may be a part): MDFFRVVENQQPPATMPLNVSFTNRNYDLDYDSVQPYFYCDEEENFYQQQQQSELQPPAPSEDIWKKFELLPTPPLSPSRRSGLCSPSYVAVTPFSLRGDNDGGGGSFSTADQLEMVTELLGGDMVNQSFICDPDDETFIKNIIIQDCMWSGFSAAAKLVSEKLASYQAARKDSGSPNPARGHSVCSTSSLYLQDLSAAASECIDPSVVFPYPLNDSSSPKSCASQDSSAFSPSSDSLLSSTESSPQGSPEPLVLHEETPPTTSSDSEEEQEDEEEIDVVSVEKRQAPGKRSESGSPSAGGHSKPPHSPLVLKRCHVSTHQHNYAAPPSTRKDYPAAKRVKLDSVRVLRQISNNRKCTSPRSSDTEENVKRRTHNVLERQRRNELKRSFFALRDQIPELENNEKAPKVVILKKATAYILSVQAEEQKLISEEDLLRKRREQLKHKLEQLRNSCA

Assay [15] can be described thus: ATG_M_19_TRANS: Attagene TRANS-FACTORIAL HepG2 Assay for M19 Transcription Factor (Internal Marker) (AID 2282974; active = hit-call score of the fitted dose curve at least 0.9, where 1 is the maximum). Conditions: HepG2 Attagene TRANS-FACTORIAL M19 internal marker reporter. The method in brief:
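24 h chemical exposure of transiently transfected HepG2 (MRTU library). RNA → oligo(dT) RT → PCR → 6-FAM labelling → HpaI cut → CE fluorescence. Positive-direction fit vs DMSO baseline; background internal-marker readout.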

Assay [16] in a line: ATG_GAL4_TRANS: Attagene TRANS-FACTORIAL HepG2 Assay for GAL4 (Internal Marker) (AID 2282976; active = hit-call score of the fitted dose curve at least 0.9, where 1 is the maximum). Conditions: HepG2 Attagene TRANS GAL4 internal marker reporter. The method in brief:
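HepG2 cells transiently transfected with multiplexed GAL4-UAS reporter constructs were dosed for 24 h. Reporter mRNA was measured by RT-PCR, 6-FAM primer extension, HpaI digestion and capillary electrophoresis, and gain of signal was fitted relative to DMSO.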

The target in assay [17] is Oxysterols receptor LXR-alpha (Homo sapiens) (UniProt Q13133). Description: ATG_LXRa_TRANS: Attagene TRANS-FACTORIAL HepG2 Assay for human Liver X Receptor alpha (LXRa) (AID 2282980; active = hit-call score of the fitted dose curve at least 0.9, where 1 is the maximum). Conditions: HepG2 Attagene TRANS reporter, LXRa transactivation. The method in brief:
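HepG2 cells were transiently transfected with multiplexed reporter units driven by chimeric LXRa–GAL4 fusion proteins, then dosed for 24 h. Reporter mRNA was quantified by RT-PCR, fluorescent labelling and capillary electrophoresis; gain of signal fitted against DMSO baseline.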

A short description of assay [18]: ATG_M_32_TRANS: Attagene TRANS-FACTORIAL HepG2 Assay for M32 Transcription Factor (Internal Marker) (AID 2282984; active = hit-call score of the fitted dose curve at least 0.9, where 1 is the maximum). To be noted: HepG2 Attagene TRANS M32 internal marker reporter. The method in brief:
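Capillary electrophoresis of 6-FAM-labelled reporter fragments gives the signal; data fitted for gain over DMSO negative control. Source: HepG2 cells bearing transient multiple reporter transcription units, 24 h exposure.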

Assay [19] deals with Nuclear receptor subfamily 4 group A member 2 (Homo sapiens) (UniProt P43354). Nature of the assay: ATG_NURR1_TRANS: Attagene TRANS-FACTORIAL HepG2 Assay for human Nuclear Receptor Related Protein 1 (NURR1) (AID 2282985; active = hit-call score of the fitted dose curve at least 0.9, where 1 is the maximum). To be noted: HepG2 Attagene TRANS reporter, mRNA readout. The method in brief:
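HepG2 / transient MRTU transfection / 24 h compound exposure / RT-PCR + CE fluorescence of reporter mRNA / gain-of-signal vs DMSO.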

Sequence of Glucocorticoid receptor (Homo sapiens) (P04150 whole entry, looked up, the tested form may be a part): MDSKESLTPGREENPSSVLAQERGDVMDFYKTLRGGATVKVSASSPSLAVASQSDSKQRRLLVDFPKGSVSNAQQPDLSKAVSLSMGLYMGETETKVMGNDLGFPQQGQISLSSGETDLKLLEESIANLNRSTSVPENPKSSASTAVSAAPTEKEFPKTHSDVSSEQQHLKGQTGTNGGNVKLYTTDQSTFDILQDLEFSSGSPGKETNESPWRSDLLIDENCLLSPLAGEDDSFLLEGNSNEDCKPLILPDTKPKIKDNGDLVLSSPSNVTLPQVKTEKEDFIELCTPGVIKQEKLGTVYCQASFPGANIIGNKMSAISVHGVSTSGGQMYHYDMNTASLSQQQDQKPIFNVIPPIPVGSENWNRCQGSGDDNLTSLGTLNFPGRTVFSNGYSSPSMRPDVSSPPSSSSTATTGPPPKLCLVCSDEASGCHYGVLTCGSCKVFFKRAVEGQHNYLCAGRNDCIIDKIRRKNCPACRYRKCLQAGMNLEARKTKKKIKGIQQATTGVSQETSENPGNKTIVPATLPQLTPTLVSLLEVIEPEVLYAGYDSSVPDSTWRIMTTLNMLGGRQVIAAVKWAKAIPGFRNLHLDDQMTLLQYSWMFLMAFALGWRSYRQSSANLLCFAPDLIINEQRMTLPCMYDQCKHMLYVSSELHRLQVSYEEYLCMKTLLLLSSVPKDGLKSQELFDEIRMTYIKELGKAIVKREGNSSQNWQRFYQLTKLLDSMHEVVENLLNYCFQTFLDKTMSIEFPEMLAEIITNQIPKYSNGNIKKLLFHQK
Sequence of Nuclear respiratory factor 1 (Homo sapiens) (Q16656 whole entry, looked up): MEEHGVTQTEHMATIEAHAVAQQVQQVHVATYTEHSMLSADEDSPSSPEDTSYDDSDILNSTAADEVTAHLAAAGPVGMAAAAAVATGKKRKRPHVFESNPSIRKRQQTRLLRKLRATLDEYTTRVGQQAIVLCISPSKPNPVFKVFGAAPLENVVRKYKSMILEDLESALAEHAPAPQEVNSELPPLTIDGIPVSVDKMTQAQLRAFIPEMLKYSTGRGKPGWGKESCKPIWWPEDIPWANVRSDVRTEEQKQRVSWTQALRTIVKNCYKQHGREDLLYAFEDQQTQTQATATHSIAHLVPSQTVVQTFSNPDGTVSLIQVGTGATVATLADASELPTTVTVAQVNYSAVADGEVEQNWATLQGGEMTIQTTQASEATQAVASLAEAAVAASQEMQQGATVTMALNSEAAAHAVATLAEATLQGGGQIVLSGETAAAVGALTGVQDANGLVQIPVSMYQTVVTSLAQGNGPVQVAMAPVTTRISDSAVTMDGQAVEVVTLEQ
Sequence of Oxysterols receptor LXR-beta (Homo sapiens) (P55055 whole entry, looked up, the tested form may be a part): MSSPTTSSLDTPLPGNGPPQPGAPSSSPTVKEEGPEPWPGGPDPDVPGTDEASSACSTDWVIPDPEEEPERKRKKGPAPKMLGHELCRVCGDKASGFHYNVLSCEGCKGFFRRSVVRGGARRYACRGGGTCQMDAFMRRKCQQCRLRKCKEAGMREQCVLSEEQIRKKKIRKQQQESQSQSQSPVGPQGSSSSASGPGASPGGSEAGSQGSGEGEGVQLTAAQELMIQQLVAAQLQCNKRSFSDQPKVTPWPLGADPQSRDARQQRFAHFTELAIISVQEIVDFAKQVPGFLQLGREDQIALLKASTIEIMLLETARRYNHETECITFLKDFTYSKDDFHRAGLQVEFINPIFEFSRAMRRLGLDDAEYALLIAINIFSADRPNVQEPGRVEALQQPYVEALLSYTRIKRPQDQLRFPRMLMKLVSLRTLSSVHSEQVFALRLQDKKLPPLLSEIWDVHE
Sequence of Transcriptional activator Myb (Homo sapiens) (P10242 whole entry, looked up): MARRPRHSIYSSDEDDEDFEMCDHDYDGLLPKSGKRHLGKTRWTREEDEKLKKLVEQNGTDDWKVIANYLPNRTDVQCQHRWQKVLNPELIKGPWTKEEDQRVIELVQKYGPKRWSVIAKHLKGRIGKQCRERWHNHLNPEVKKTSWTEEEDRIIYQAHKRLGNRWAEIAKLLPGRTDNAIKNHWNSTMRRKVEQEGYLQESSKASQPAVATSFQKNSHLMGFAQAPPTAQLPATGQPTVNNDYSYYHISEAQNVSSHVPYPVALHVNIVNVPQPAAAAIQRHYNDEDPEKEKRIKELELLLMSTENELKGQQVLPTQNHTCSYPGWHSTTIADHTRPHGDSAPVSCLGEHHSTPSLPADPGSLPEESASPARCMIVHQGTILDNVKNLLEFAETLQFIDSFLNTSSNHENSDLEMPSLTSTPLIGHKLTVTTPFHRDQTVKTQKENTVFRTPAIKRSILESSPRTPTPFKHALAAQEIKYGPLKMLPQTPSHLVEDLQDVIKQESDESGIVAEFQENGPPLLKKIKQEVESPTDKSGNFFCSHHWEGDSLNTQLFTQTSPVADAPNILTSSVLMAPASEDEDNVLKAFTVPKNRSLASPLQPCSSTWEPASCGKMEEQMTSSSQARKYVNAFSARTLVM
Sequence of Oxysterols receptor LXR-alpha (Homo sapiens) (Q13133 whole entry, looked up, the tested form may be a part): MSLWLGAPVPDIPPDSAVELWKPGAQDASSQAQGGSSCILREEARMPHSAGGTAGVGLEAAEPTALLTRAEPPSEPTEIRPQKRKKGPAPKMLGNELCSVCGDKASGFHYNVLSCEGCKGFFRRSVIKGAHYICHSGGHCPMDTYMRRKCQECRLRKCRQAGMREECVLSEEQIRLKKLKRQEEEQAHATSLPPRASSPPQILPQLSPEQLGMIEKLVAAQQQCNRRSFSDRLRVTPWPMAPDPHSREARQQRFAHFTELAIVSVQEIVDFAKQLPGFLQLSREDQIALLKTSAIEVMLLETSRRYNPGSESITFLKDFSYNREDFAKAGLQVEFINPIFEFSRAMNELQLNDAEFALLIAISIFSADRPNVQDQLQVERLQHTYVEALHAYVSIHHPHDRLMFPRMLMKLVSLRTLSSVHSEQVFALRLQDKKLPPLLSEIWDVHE
Sequence of Estrogen-related receptor gamma (Homo sapiens) (P62508 whole entry, looked up, the tested form may be a part): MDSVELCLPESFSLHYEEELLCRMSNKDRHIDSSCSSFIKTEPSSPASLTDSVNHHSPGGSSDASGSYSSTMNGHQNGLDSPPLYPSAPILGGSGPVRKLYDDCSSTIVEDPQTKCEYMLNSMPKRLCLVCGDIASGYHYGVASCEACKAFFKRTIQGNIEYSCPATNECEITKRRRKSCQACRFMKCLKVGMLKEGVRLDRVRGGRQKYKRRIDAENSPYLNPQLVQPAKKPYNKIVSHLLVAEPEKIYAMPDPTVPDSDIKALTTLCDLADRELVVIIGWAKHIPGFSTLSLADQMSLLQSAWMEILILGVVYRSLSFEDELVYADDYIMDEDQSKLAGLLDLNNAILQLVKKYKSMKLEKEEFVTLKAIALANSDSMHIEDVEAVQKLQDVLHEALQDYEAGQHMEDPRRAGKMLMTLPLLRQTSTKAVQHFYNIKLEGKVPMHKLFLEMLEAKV

With `CN(C)c1ccc(Cc2ccc(N(C)C)cc2)cc1`, the molecule was called inactive in assay [1], in assay [4], in [5], in assay [6], in [7] and in assay [8]. The call in [9] and in assay [10] was inactive. Moreover, the AC50 in [2] is 130 µM (active); in [3], 25.8 µM (active); in [11], 180 µM (active).
For the molecule `CC[C@H]1CC[C@H](NCc2cc3c(cc2OC)[C@H]2C[C@H]2C(=O)N3C)[C@H](c2ccccc2)N1`, the molecule was called inactive in assay [1], in assay [2], in assay [4], in [6], in assay [12] and in [8]. Moreover, the molecule was classed as inactive in [9], in [13], in [10] and in assay [14]. In addition, the values for the AC50 in assay [3], in [5] and in assay [11] were 33.2 µM (active), 96.6 µM (active) and 46.5 µM (active), respectively.
Turning to `O=C(O)c1cc(N=Nc2ccc(S(=O)(=O)Nc3ccccn3)cc2)ccc1O`, the result in assay [1], in assay [2], in assay [3], in [5], in [15] and in assay [16] was inactive. Further, the result in assay [12], in assay [17], in [18], in assay [10], in assay [11] and in [14] was inactive.
As to `CCOc1cccc(-n2cc(C(=O)N3CCN(c4cc(C(=O)O)c5ccccc5c4)CC3)nc2-c2ccc(C)cc2)c1`, the result in assay [1], in assay [5], in assay [15], in [16], in [12] and in [7] was inactive. The outcome in assay [9], in assay [18], in [11] and in assay [14] was inactive. Besides, the AC50 was 151 µM (active) in [2], 27.2 µM (active) in assay [3] and 22.7 µM (active) in assay [10].
As to `CC(C)CC(C)(O)C#CC(C)(O)CC(C)C` (stereo unspecified), the molecule was classed as inactive in [1], in assay [2], in [3], in [5], in assay [15] and in assay [12]. Further, the molecule was called inactive in [10], in [11] and in [14].
`CC(O)CN(CCN(CC(C)O)CC(C)O)CC(C)O` (stereo unspecified): the call in assay [1], in assay [2], in assay [3], in [5], in assay [15] and in assay [12] was inactive. The result in [17], in assay [13], in [10], in [11] and in [14] was inactive.
Regarding `Nc1cccc(N)c1`, the call in [1], in assay [2], in assay [3], in assay [5], in assay [15] and in assay [7] was inactive. The molecule was classed as inactive in assay [8], in assay [9], in [10], in assay [11] and in assay [14].
For the molecule `CC(C)=CCC/C(C)=C\CO`, the result in assay [1], in assay [2], in [3], in assay [5], in [15] and in assay [12] was inactive. For the same molecule, the outcome in assay [7], in assay [8], in assay [9], in assay [18], in assay [19] and in assay [10] was inactive. Moreover, the molecule was called inactive in assay [11] and in assay [14].
Take `C=CCCCCCCCCC(=O)O`: the outcome in assay [1], in assay [2], in [3], in [5], in assay [15] and in assay [17] was inactive. Besides, the outcome in assay [8], in assay [18], in assay [13], in assay [10], in assay [11] and in assay [14] was inactive.
On to `CNS(=O)(=O)c1cc(C(=O)N2CCC(CCN3C4CCC3CC(n3c(C)nc5ccccc53)C4)(c3cccc(F)c3)CC2)c(Cl)cc1F` (stereo unspecified), for which the outcome in assay [1], in [2], in assay [5], in [15], in assay [16] and in assay [9] was inactive. Besides, the call in assay [18], in assay [10] and in assay [11] was inactive. Moreover, in assay [3], the AC50 is 5.14 µM (active).
